Compound activity (PubChem)
TRHR ag: qHTS for Small Molecule Agonists and Allosteric Enhancers of Human TRH Receptor: Primary Screen for Agonists. actives 0.18% (n = 360,000). TRHR cells, calcium flux fluo-8, FDSS agonist mode. activation, % at 2 µM. AID 493084, 2011. Thyrotropin-releasing hormone receptor (Homo sapiens), P34981; further: 0% is about no effect
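In this calcium-flux screen, cells bearing human TRHR are dye-loaded with fluo-8, baselined for 10 cycles, then exposed to library compounds; positive kinetic calcium responses during the agonist phase mark hits, with TRH as control.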
D1 potentiator: Potentiators of Human D1 Dopamine Receptor: qHTS; D(1A) dopamine receptor (Homo sapiens), P21728; HEK293 TREx D1 cells, calcium flux, dopamine EC20 potentiation; potentiation, % at 10 µM; actives 0.036% (n = 360,000); in the data active means potentiation above about 30%; further: 0% is about no effect
Target sequence (P21728 whole entry, looked up): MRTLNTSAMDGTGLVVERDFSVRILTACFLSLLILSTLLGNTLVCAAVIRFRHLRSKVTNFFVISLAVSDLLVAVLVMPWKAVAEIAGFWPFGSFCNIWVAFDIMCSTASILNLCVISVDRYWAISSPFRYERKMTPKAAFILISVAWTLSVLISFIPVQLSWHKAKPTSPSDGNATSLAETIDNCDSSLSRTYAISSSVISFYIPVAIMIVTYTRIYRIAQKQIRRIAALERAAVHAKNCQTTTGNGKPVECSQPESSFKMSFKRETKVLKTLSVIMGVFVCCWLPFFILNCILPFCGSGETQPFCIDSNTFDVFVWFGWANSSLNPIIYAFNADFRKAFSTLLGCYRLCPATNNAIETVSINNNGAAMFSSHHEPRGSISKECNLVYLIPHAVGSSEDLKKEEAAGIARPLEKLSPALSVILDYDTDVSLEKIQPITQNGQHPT
D1 antag: Antagonist of Human D 1 Dopamine Receptor: qHTS; actives 3.2% (n = 360,000); activity change, negative = inhibition, % at 10 µM; HEK293 TREx D1 cells, calcium flux, dopamine EC80; stronger effect = lower value; D(1A) dopamine receptor (Homo sapiens), P21728; AID 504652, 2011; in the data active means activity change below about -30%; further: on the % scale 0 is the no-effect control and ±100 the full control effect
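Antagonism measured as reduced calcium response to an EC80 dopamine addition following 180 s compound pre-read; cells were inducible HEK293 Trex D1 plated overnight at 30 C, read kinetically at 1 cycle/sec.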
TRHR enhancer: qHTS for Small Molecule Agonists and Allosteric Enhancers of Human TRH Receptor: Primary Screen for Enhancers | AID 493056, 2011 | enhancement, % at 2 µM | actives 0.66% (n = 360,000) | TRHR cells, fluo-8 calcium fluorescence, EC20 TRH enhancement | Thyrotropin-releasing hormone receptor (Homo sapiens), P34981; in the data active means enhancement above about 30%; further: 0% is about no effect
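TRHR-expressing cells loaded with fluo-8 calcium dye were read kinetically (ex 480/em 530) during compound addition, then stimulated with an EC20 of TRH (10 nM final). Enhancement of the Gq-mediated intracellular calcium response was scored.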
D1 agonist: Allosteric Agonists of the Human D1 Dopamine Receptor: qHTS | HEK293 T-REx D1 cells, calcium flux, agonist mode | activation, % at 2 µM | actives 1% (n = 360,000) | AID 504660, 2011; further: 0% is about no effect
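Inducible HEK293 T-REx D1 cells, force-coupled to calcium signalling, were plated at 4000 cells/well with tetracycline and held overnight at 30 C. After no-wash calcium dye loading, compound-evoked calcium rise over 180 s flagged agonists.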
Numbers without * were called inactive; . = no result shown; ! = a repeat was not active. In the library only some 4.7% were active in any assay of this set; here they are far more common. Unless noted, no stated cut-off is given here; in the data, active means activation above about 30%; inactive means the rest.

SMILES	TRHR ag	D1 potentiator	D1 antag	TRHR enhancer	D1 agonist
COc1ccc(NS(=O)(=O)c2cccc(C(=O)OCC(=O)N3CCN(c4ccc(OC)cc4)CC3)c2)cc1	0	4	-69*	13	7
CCOC(=O)/C=C/c1cc(F)c(S(=O)(=O)N2CCN(S(=O)(=O)c3ccc4c(c3)OCCO4)CC2)cc1F	0	-6	-1	-3	0
CSCCC(NC(=O)c1ccco1)C(=O)Nc1ccc(C)cn1 (stereo unspecified)	0	-19	-35*	0	0
COc1ccc(C(=O)Nc2ccc(C(=O)N3CCOCC3)cc2)cc1OC	0	13	-1	32*	3
Oc1ccc(NCc2ccccc2OCc2ccc(Cl)cc2)cc1	0	-3	-3	47*	0
Cc1ccc(O)c(/C=N/NC(=O)CN2CCCC2)c1	0	0	5	-7	4
Nc1c(C(=O)c2ccccc2)sc2snc(SCC(=O)c3ccccc3)c12	27	4	7	6	108*
C#CCOCCOCCOCCNc1nc(N2CCN(C(=O)CCCCCCCCCCNC(=O)[C@H](CCC(=O)O)n3cc(CCCCCN)nn3)CC2)nc(N2CCN(C(=O)CCCCCCCCCCNC(=O)[C@@H]([C@H](C)O)n3cc(C)nn3)CC2)n1	0	1	4	0	28
O=C(NCc1cccc(Cl)c1)C1CCCN(c2nn3cc(-c4ccc(F)cc4)nc3s2)C1 (stereo unspecified)	1	4	11	19	2
Cc1[nH]c2ccccc2c1/C=N/NC(=O)c1cccc([N+](=O)[O-])c1	-1	-2	-11	2	1
O=C(Cn1c(=O)n(Cc2nc(-c3ccccc3)no2)c(=O)c2cc3c(cc21)OCO3)Nc1ccc(Cl)cc1	1	-1	-3	2	7
CC(=O)N1c2c(cc(Br)cc2S(=O)(=O)NCc2ccccc2Cl)CC1C (stereo unspecified)	0	1	-7	7	2
CCOc1ccc(C2CC(c3ccccc3C)n3ncnc3N2)cc1 (stereo unspecified)	-1	.	-40*	-4	14
CCC(=O)Nc1sc2c(c1C(=O)Nc1cccc(C)c1)CCCC2	0	-3	-5	-1	0
CCCn1ncc(OC)c(Cl)c1=O	0	-2	-59*	1	-1
CCOC(=O)c1cn(Cc2ccc(Br)cc2)nn1	0	-6	8	36*	7
CCC(=O)Nc1sc2c(c1C(=O)Nc1ccc(Br)cc1)CCCCC2	6	-3	-31*	1	4
CCOC(=O)N1CCN(C(=O)c2c[nH]c3ccc(S(=O)(=O)N(C)c4cccc(C)c4)cc3c2=O)CC1	6	-3	-13	-1	5
Cc1cccc(N2CCN(C(=O)Cn3ncc4c3-c3ccccc3OC4)CC2)c1C	0	2	16	0	0
COc1ccc(CCC(=O)NCCS(=O)(=O)N2CCN(c3ccccc3OC)CC2)cc1	-1	1	-33*	1	19
COc1ccc(NS(=O)(=O)c2cc(NC(=O)c3cc(=O)c4ccccc4o3)ccc2OC)cc1	0	-3	-4	34*	6
COc1cc(OC)c(-c2cc(C(=O)NCc3ccc(F)cc3)c3c(-c4ccccc4)[nH]nc3n2)cc1OC	1	0	11	10	5
CCOc1ccc(-n2c(SCC(=O)N3CCOCC3)nc3c([nH]c4ccccc43)c2=O)cc1	-1	0	3	8	0
COc1ccc(Nc2ncc3c(n2)CCN(Cc2cc(Br)cs2)C3)c(OC)c1	0	1	-1	-4	0
O=[N+]([O-])c1ccc(N2CCN(c3ccccc3O)CC2)c(Cl)c1	-1	-7	-36*	9	9
SMILES	TRHR ag	D1 potentiator	D1 antag	TRHR enhancer	D1 agonist
Cc1occc1C(=O)Nc1cccc(C(=O)NCc2ccccc2)c1	0	-16	-40*	1	6
Cn1cnc(S(=O)(=O)N2CCCC(C(=O)NCc3ccc(F)cc3)C2)c1 (stereo unspecified)	0	0	5	-10	0
CCN(c1ccccc1)S(=O)(=O)c1ccc2c(c1)CC(C)N2C(=O)C1CC1 (stereo unspecified)	0	-3	-32*	0	17
COc1cccc(CNC(=O)c2cc3c(s2)-c2c(C)cccc2OC3)c1	0	-8	-36*	14	2
COc1ccccc1CNS(=O)(=O)c1cc(-c2cc(C)no2)ccc1C	0	3	7	10	14
Cc1nc2c(-c3ccc(F)cc3)c(C)nn2c(C)c1CCC(=O)Nc1ccccc1F	0	-6	-20	15	2
COc1ccc(Cc2nc3ccc(C(=O)N(C)Cc4cc(C)[nH]n4)cc3o2)cc1OC	0	-2	-3	2	1
CCc1ccc2oc(C(=O)N(Cc3cccc(Cl)c3)Cc3ccco3)c(C)c2c1	3	-2	-1	-5	15
CC(OC(=O)c1cccc(S(=O)(=O)Nc2cccc(C(F)(F)F)c2)c1)C(=O)Nc1ccc2c(c1)OCCO2 (stereo unspecified)	-2	-9	-36*	0	4
Cc1nn(-c2ccccc2)c(Cl)c1CN(C(=O)CCl)c1ccc(Cl)cc1	-1	-8	-57*	-18	2
CCOC(=O)c1c(-c2ccc(OC)cc2)csc1NC(=O)CCN1C(=O)c2ccccc2C1=O	-1	-3	1	3	5
CCN(CC)CCn1c(=N)n(CCOc2ccccc2Cl)c2ccccc21	-1	-2	-7	5	53*
c1ccc(Cn2nnc3c(NCCN4CCOCC4)ncnc32)cc1	0	-17	-31*	17	3
Cc1ccc(OCc2cc(C(=O)N3CCN(c4ccccc4)CC3)no2)cc1C	-1	-13	7	1	0
CCOC(=O)N1CCN(C(=O)c2c[nH]c3ccc(S(=O)(=O)N(C)c4ccc(F)cc4)cc3c2=O)CC1	0	-4	1	0	-1
Cc1cc(=O)n(C)c2ccc(S(=O)(=O)N3CCOCC3)cc12	0	-2	10	3	-2
COc1ccc(S(=O)(=O)N2CCN(Cc3ccccc3)CC2)cc1OC	0	-4	-9	35*	7
Cc1occc(=O)c1OC(=O)Nc1ccc(Cl)c(Cl)c1	1	-20	-47*	0	13
O=C(NCc1ccc(Cl)cc1Cl)C1CC(=O)N(Cc2ccccc2)C1 (stereo unspecified)	1	-2	-31*	-7	-2
Cc1cccc(-n2ncc3c(NC4CCCC4)ncnc32)c1	-1	-1	-34*	-1	-4
CCOc1ccc(N2CC(C(=O)Nc3ccc(S(=O)(=O)Nc4ncccn4)cc3)CC2=O)cc1 (stereo unspecified)	0	-1	.	32*	-2
CCc1ccc(-c2cc(C)no2)cc1S(=O)(=O)Nc1ccc(C)cn1	-1	2	-45*!	-3	0
COc1ccc(CNC(=O)N2CCc3ccccc3C2)cc1	-1	-3	-11	6	0
O=C(Nc1c2c(nn1-c1ccc(Cl)cc1)CS(=O)(=O)C2)c1ccc2c(c1)OCO2	0	2	-17	-1	2
